Measurements taken from the supplement of paper PMC6658780.
Structures can show the parent of a compound that is named as a salt. ± gives the standard deviation of the averaged measurements.

tested on: Klebsiella pneumoniae KPC-119; assay: percent growth inhibition of drug + antibiotic vs DMSO control; higher = more growth inhibition; conditions: antibiotic (0.125x MIC): gentamicin; 7 µM

| SMILES | percent growth inhibition |
| --- | --- |
| O=C(O)c1cn(-c2ccc(F)cc2)c2cc(N3CCNCC3)c(F)cc2c1=O [Sarafloxacin] | 99.81 ± 0.1% |
| CN(C)c1ccc(O)c2c1C[C@H]1C[C@H]3[C@H](N(C)C)C(O)=C(C(N)=O)C(=O)[C@@]3(O)C(O)=C1C2=O [Minocycline hydrochloride] | 6.41 ± 2.8% |
| CN[C@@H]1[C@@H](O[C@H]2O[C@H](CO)[C@@H](N)[C@H](O)[C@H]2O)OC2C[C@@H](N)[C@@H](O[C@H]3[C@H](O)[C@@H](O)[C@H](N)C[C@@H]3N)OC2[C@@H]1O (stereo not given in full) [Apramycin] | 27.9 ± 0.46% |
| O=C1OCCN1/N=C/c1ccc([N+](=O)[O-])o1 [Furazolidone] | 17.8 ± 1.7% |
| CO[C@@]1(NC(=O)CSCC#N)C(=O)N2C(C(=O)O)=C(CSc3nnnn3C)CS[C@@H]21 [Cefmetazole sodium salt] | 3.52 ± 6.6% |
| NC[C@@H]1O[C@H](O[C@H]2[C@@H](O)[C@H](O[C@@H]3[C@@H](O)[C@H](N)C[C@H](N)[C@H]3O[C@H]3O[C@H](CO)[C@@H](O)[C@H](O)[C@H]3N)O[C@@H]2CO)[C@H](N)[C@@H](O)[C@@H]1O [Paromomycin sulfate] | 8.59 ± 1.5% |
| CO[C@H]1/C=C/O[C@@]2(C)Oc3c(C)c(O)c4c(O)c(c(/C=N/N5CCN(C6CCCC6)CC5)c(O)c4c3C2=O)NC(=O)/C(C)=C\C=C\[C@H](C)[C@H](O)[C@@H](C)[C@@H](O)[C@@H](C)[C@H](OC(C)=O)[C@@H]1C [Rifapentine] | 4.75 ± 13% |
| CC(=O)OC[C@H]1O[C@@H]([S-])[C@H](OC(C)=O)[C@@H](OC(C)=O)[C@@H]1OC(C)=O.CCP(CC)CC.[Au+] [Auranofin] | 33.2 ± 9.4% |
| CO/N=C(\C(=O)N[C@@H]1C(=O)N2C(C(=O)O)=C(COC(C)=O)CS[C@H]12)c1csc(N)n1 [Cefotaxime sodium salt] | 29.3 ± 2.3% |
| CO[C@H]1/C=C/O[C@@]2(C)Oc3c(C)c(O)c4c(c3C2=O)C2=NC3(CCN(CC(C)C)CC3)NC2=C(NC(=O)/C(C)=C\C=C\[C@H](C)[C@H](O)[C@@H](C)[C@@H](O)[C@@H](C)[C@H](OC(C)=O)[C@@H]1C)C4=O [Rifabutin] | 41.8 ± 7% |
